A selection: hits, their analogues and other compounds. The true share with any hit is near 11%.
JMJD2A Tudor = blocks the human JMJD2A Tudor domain; 390,000 compounds, 4.4% hits; AID 504339; AlphaScreen JMJD2A-Tudor / H3K4me3 peptide binding; Potency, µM (top dose mostly 114 µM), for the others: at the top dose activity change, negative = inhibition, actives largely listed as inhibitors; also: % is scaled to controls: 0 for no effect and ±100 for the full control effect; nearly all actives have a fitted effect of over 50% in size
HP1b binding inh = HP1-beta chromodomain-methylated histone interaction inhibition | 390,000 compounds, 0.56% hits | Potency, µM (series often up to 114 µM), for the others: at the highest dose activity change, negative = inhibition, hits mostly inhibitors | P83916 | AlphaScreen HP1-beta / biotin-H3K9me3 peptide binding | AID 540317; also: nearly all actives have a fitted effect of over 70% in size
Target sequence (P83916 whole entry, looked up): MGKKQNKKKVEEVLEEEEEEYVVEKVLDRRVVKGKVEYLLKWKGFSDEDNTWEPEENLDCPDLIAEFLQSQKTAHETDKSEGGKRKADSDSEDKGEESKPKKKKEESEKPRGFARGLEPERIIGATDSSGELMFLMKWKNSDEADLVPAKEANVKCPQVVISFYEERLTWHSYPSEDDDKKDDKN
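Compound inhibition of the preformed complex between 50 nM HP1-beta and 50 nM biotinylated H3K9me3 peptide was read by AlphaScreen. Buffer was PBS pH 7.4 with 0.01% Tween-20. Incubations ran 30 min at room temperature, with 10 ug/mL donor/acceptor beads.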
BAZ2B block = inhibitors of human BAZ2B bromodomain. Q9UIF8. Potency, µM (doses to about 114 µM), inactives show top-dose activity change, negative = inhibition, usual class: inhibitors. AlphaScreen BAZ2B-H3K14Ac peptide displacement. 360,000 compounds, 4.4% hits; also: % is scaled to controls: 0 for no effect and ±100 for the full control effect; nearly all actives have a fitted effect of over 60% in size
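Compounds, titrated to a top concentration of 110 uM, were incubated 30 min at room temperature with preformed BAZ2B/acetyl-K14 H3 peptide complex (50 nM each). Proximity signal was measured by AlphaScreen after 20 min with beads.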
L3MBTL1 block = inhibitors of human L3MBTL1; Potency, µM (series often up to 57.1 µM), for the others: top-dose activity, negative = inhibition, usual class: inhibitors; Q9Y468; 230,000 compounds, 0.66% hits; AlphaScreen L3MBTL1–H3K9me1 peptide binding; also: % is scaled to controls: 0 for no effect and ±100 for the full control effect; nearly all actives have a fitted effect of over 60% in size
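AlphaScreen proximity signal between nickel-chelate acceptor and streptavidin donor beads (final 10 ug/mL) reports binding of 50 nM L3MBTL1 to 75 nM biotin-H3 K9me1 peptide; complex incubated with compounds 30 min at room temperature; cefsulodin titration as control.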
G9a block = inhibitors of human histone lysine methyltransferase G9a; G9a H3K9 monomethylation, AlphaScreen, 2 h; Potency, µM (top dose mostly 102 µM), without a hit: top-dose activity, negative = inhibition, most hits filed as inhibitors; 350,000 compounds, 8.8% hits; AID 504332; also: % is scaled to controls: 0 for no effect and ±100 for the full control effect; nearly all actives have a fitted effect of over 75% in size
Target sequence (Q96KQ7 913-1193 limits assumed): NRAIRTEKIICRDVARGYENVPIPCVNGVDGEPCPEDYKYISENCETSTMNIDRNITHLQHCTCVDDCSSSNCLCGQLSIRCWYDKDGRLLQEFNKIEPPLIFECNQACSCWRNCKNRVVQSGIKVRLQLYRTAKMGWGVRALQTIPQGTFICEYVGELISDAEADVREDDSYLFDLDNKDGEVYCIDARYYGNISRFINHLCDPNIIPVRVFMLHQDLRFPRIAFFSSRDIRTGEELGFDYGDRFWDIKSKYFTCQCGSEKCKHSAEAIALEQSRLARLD
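Compounds were preincubated with 20 nM G9a for 15 min, after which biotinylated H3K9 peptide (500 nM) and SAM (20 uM) started a 2 h room-temperature reaction. Monomethylated product was quantified by antibody-based AlphaScreen chemiluminescence.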
Numbers without * were called inactive; u = inconclusive; x = no result shown; [ ] = remark or other dose. Calls follow the shape of the dose curve; as a rule, active = well fitted inhibition curve with a large enough effect; inconclusive = small, poorly fitted or top-dose-only effect; inactive = no such curve, though single readings can be large or run the other way. Potency is read from the fitted curve at half-maximal effect.

SMILES | JMJD2A Tudor | HP1b binding inh | BAZ2B block | L3MBTL1 block | G9a block
COc1ccc(CNC(=S)Nc2ccc3nc(N4CCN(C)CC4)cc(C)c3c2)cc1 | u | -10% | u | x | 45µM*
Nc1cc2c(cc1N)-c1ccccc1C2 | 8.9µM* | -18%[57 µM] | x | x | x
Cc1ccc(-c2nn(-c3cccc(F)c3)cc2CN(Cc2nccn2C)C(C)C)o1 | u | u | u | -11% | 10µM*
COc1ccc(C)cc1NC(=O)c1cc(S(=O)(=O)N2CCCCC2)c[nH]1 | -22% | 23% | -12% | x | -7%[59 µM]
O=C(c1ccc(Br)cc1)N1CCC(c2nc3ccccc3s2)CC1 | -5% | 83% | 15% | x | 25%[59 µM]
CCN(CC)S(=O)(=O)c1cccc(NC(=O)C2SC(=Nc3ccc(C)cc3C)C(C(=O)NCC3CCCO3)=C2N)c1 (centres undefined) | -33% | 22% | -32% | x | 18%[12.7 µM]
O=C(COC(=O)/C=C/c1cccc([N+](=O)[O-])c1)NCc1ccco1 | -23% | 12% | 71µM* | -13% | 10%
CCn1c2ccccc2c2cc(CN3CCN(Cc4ccccc4C)CC3)ccc21 | 5.6µM* | u | 56µM* | x | 1.8µM*
O=c1cnc2cnc(N3CCNCC3)nc2n1C1CC1 | x | x | x | x | 5%[0.501 µM]
Cn1c(=O)n(C)c2cc(/C=N/N=C3/NC(=O)C(CC(=O)O)S3)ccc21 (centres undefined) | 32µM* | u | 50µM* | -24% | -14%
CN(C)c1ccc(CNc2nc(-c3ccccc3)nn2S(C)(=O)=O)cc1 | 56µM* | u | 35µM* | -24% | 28µM*
CCOc1ccc(C(=O)NCC(=O)OCC(=O)c2ccc3c(c2)-c2ccccc2C3)cc1 | -4% | 55% | 13% | -7% | 71µM*
CC(C)CCNC(=O)Cn1nc(N2CCN(c3ccccc3)CC2)ccc1=O | -9% | 37% | -3% | x | 8%[59 µM]
O=c1[nH]c(/C=C/c2cccc([N+](=O)[O-])c2)c([N+](=O)[O-])c(=O)[nH]1 | -4% | -6% | 13% | 13% | 79µM*
Nc1nc(NCc2ccc(Cl)c(Cl)c2)c2[nH]cnc2n1 | -26% | 27% | x | x | x
COc1ccc(CNc2nc(-c3ccco3)nn2C(=O)c2ccccc2C)cc1 | -20% | -5% | -11% | x | u
Cc1ccc(-n2nc(C)c3c(C(=O)NCc4ccccc4)cc(C4CC4)nc32)cc1 | -2% | 14% | 11%[57.1 µM] | x | -34%[59 µM]
COC(=O)c1ccc(C(=O)OC)c(NC(=O)N2CC3CCCN3c3ccccc32)c1 (centres undefined) | u | -17% | 25µM* | x | 14µM*
CCC(C(=O)O)n1ccc2cc(S(=O)(=O)N3CCCCC3)ccc21 (centres undefined) | -16% | 19% | 0% | x | 6%[59 µM]
Clc1ccccc1-c1nn2c(-c3ccccn3)nnc2s1 | u | u | 79µM* | -1% | u
Cc1ccccc1-c1noc(CCC(=O)NCC2CCCO2)n1 (centres undefined) | -13% | 14% | 7% | x | 13µM*
Cn1c(=O)[nH]c(=O)c2c1[nH]c(=S)n2Cc1ccc(Cl)cc1 | 3.2µM* | 14µM* | 22µM* | x | 0.89µM*
COc1ccc(C(c2nnnn2C2CCCC2)N2CCN(C3CCCC3)CC2)cc1OC (centres undefined) | 56µM* | 15% | -34% | 6% | u
COc1ccc(C)cc1NC(=O)CSc1ncc2c(n1)-c1ccc(Cl)cc1N(Cc1ccccc1)S2(=O)=O | -33% | -21% | 50µM* | x | -31%[59 µM]
CC1Sc2ccc(C(=O)O)cc2NC1=O (centres undefined) | -9%[57.1 µM] | 27% | -7% | x | -42%
SMILES | JMJD2A Tudor | HP1b binding inh | BAZ2B block | L3MBTL1 block | G9a block
COCCCN(C(=S)Nc1cc(Cl)cc(Cl)c1)C(C)c1ccccn1 (centres undefined) | 36% | 36% | 4% | x | u
Cc1ccc(-c2nnc3ccccc3c2C(=O)Nc2ccc(C)c(F)c2)cc1 | -18% | 23% | -2% | x | 4%[59 µM]
Cn1c2cc(S(C)=O)sc2c2cnn(Cc3cccc(O)c3)c(=O)c21 (centres undefined) | 4% | x | x | x | x
COCc1cc(=O)[nH]c(/N=C(\N)Nc2ccc(C)cc2C)n1 | -8%[11.4 µM] | 61% | 6% | 7% | 5%
COc1cccc2oc(SC)cc(=O)c12 | x | x | x | x | 17%[135 µM]
COc1ccccc1NC(=O)CSc1ncc2c(n1)-c1cc(Cl)ccc1N(Cc1ccccc1)S2(=O)=O | -21% | 19% | -13% | x | u
O=c1cccccc1NCc1ccccc1 | 4% | 31% | 12% | x | 10µM*
CN(C)CCN(Cc1ccc(Cl)cc1)c1ccccn1 | -20% | 53% | -3% | -6% | -18%
COc1ccc(-c2ccc(OC)c([C@H]3[C@H]4C=CC[C@@H](C)[C@@H]4C(=O)N3Cc3ccccc3)c2)cc1C | -12% | 38% | -11% | x | 12%[59 µM]
Cc1ccc(S(=O)(=O)N2CCOCC2)cc1NC(=O)CNCc1ccc(Cl)cc1Cl | -17% | 29% | x | -3% | x
OC(CNC1CCCc2ccccc21)COc1c(Cl)cccc1Cl (centres undefined) | 5.6µM* | 7% | 40µM* | 3% | 7.9µM*
CCn1cc(C(=O)N2CCN(c3cccc(C)c3C)CC2)c2cc(OC)c(OC)cc2c1=O | -25% | 0% | -31% | x | -29%[59 µM]
N#CC(C#N)=C1NC2(CCCCC2)Cc2ccccc21 | -16% | 16% | -16% | -1% | 14%
CCN1CCN(C(=S)NC(=O)/C=C/c2cccs2)CC1 | -10% | 28% | -3% | 16% | 50µM*
CC1Cc2ccccc2N1C(=S)Nc1cccc(S(=O)(=O)N(C)C)c1 (centres undefined) | -35% | 14% | -21% | 7% | 40µM*
COc1ccc(/C=N/NC(=O)CN2CCCCCCC2)c(C)c1C | 5µM* | u | 56µM* | x | 8.9µM*
COc1cccc(C(=O)Nc2cccc(C(=O)OCc3cc(=O)n4c(C)csc4n3)c2)c1 | -3% | 20% | -18% | x | 7%[59 µM]
C/C(=N\Nc1ccccc1[N+](=O)[O-])c1ccc(N2CCOCC2)cc1 | u | 10µM* | 1µM* | -24% | -27%
O=C(NCCc1ccccc1)c1cc2ncc(Br)cn2n1 | -25% | 31% | 50µM* | x | -7%[12.7 µM]
COC(=O)c1[nH]c2cccc(OC)c2c1NC(=O)CCN1CC(C)CC(C)C1 (centres undefined) | -1% | 49% | -22% | 2% | 50µM*
COc1cccc(Nc2nc(-c3ccccc3)c3cc(C)ccc3n2)c1 | 59% | 118% | 42% | x | 76%[59 µM]
COc1ccc(OC)c(NS(=O)(=O)Cc2ccccc2)c1 | x | x | u | -8% | 35µM*
